Compound activity deposited in PubChem BioAssay by NMMLSC.
Only some compounds are listed: those with a hit (about 1.2% of all), similar ones and a draw of the others.
GSH fluor: GSH bead compound fluorescence profile; 190,000 tested, 0.25% active; GSH beads flow cytometry, compound fluorescence 488/530 nm; active compounds read high; fluorescence (KMESF) at 10 µM; AID 1776; in the data active means fluorescence above about 89;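 further: glutathione beads carrying GST-tagged Bcl family fusion proteins plus one bare bead set; values are compound well signal with DMSO vehicle wells as background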
Avidin bead fluor: compound fluoresces at 488/530 nm on avidin beads | AID 1775 | fluorescence (KMESF) at 10 µM | 220,000 tested, 0.38% active | compound fluorescence 488/530 nm, flow cytometry; active compounds read high; in the data active means fluorescence above about 47
RGS4-Gao reg: modulates binding of RGS4 to human Galphao. Multiplexed bead flow cytometry; actives lie on both sides. binding response (% of control), % at 10 µM. P09471. 220,000 tested, 0.33% active. AID 1415; in the data active means binding response below about 49% or above about 150%; inactive means in between;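 further: fluorescent Galphao activated with aluminum fluoride binding bead-coupled RGS4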
RGS16-Gao HTS: RGS16-Galphao interaction regulator (human). O15492+P09471. bead-based flow cytometry RGS16-Galphao binding, fluorescence; actives lie on both sides. binding response (% of control), % at 10 µM. 220,000 tested, 0.38% active. AID 1441;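 further: Galphao activated by GDP with aluminum fluoride before binding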
Target sequence (O15492 whole entry, looked up): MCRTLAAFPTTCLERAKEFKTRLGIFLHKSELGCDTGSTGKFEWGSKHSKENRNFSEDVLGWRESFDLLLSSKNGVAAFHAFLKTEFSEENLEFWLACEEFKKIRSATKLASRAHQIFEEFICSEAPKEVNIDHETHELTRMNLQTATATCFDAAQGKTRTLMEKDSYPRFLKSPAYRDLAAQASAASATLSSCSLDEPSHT
Target sequence (P09471 whole entry, looked up): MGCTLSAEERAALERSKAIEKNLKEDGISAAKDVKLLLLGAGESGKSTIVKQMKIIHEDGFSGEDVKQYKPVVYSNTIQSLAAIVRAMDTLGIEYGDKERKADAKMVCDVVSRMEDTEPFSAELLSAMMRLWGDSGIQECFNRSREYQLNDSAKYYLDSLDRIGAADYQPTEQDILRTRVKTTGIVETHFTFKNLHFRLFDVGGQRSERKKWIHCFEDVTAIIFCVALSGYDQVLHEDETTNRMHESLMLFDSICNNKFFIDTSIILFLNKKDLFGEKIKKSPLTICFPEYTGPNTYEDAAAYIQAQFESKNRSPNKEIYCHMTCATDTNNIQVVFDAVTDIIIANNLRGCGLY
RGS8-Gao reg: regulators of human RGS8-Galphao interaction | P09471 | multiplexed bead flow cytometry, RGS8-Galphao binding; actives lie on both sides | response (percent of control binding), % at 10 µM | 220,000 tested, 0.34% active; in the data active means response below about 60% or above about 140%; inactive means in between;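 further: Galphao activated as the GDP aluminium fluoride complex binding bead-coupled RGS8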
RGS7-Gao: regulators of human RGS7-Galphao interaction. P09471. Multiplexed bead flow cytometry, RGS7-Galphao binding; actives lie on both sides. binding response (% of control), % at 10 µM. 220,000 tested, 0.35% active. AID 1439; in the data active means binding response below about 49% or above about 150%; inconclusive means no clear call, values can overlap the other calls; inactive means in between;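 further: fluorescent Galphao held in activated GDP-AlF4 state binding bead-coupled RGS7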
RGS-Gao: RGS4-Galphao interaction regulator (human); shares compounds with RGS16-Gao HTS; multiplexed bead flow cytometry, RGS–Galpha-o binding; RGS4–Galpha-o binding response, % at 10 µM; 1,600 tested, 99% active; AID 1504;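 further: fluorescently labeled Galpha-o bound to GDP with aluminium fluoride binding biotinylated RGS beads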
Biotin-avidin: counter-screen: compounds disrupting biotin binding to avidin beads; streptavidin beads, fluorescein-biotin binding, flow cytometry; AID 1783; inhibition, % at 10 µM; shares compounds with RGS16-Gao HTS; 1,700 tested, under 10 active;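 active means inhibition above 50%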;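 further: median green fluorescence of gated singlet beads compared with DMSO control wells; 0% = DMSO wells and 100% = complete loss of bead fluorescence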
RGS8-Gao confirm: confirmation of regulators of human RGS8-Galphao interaction. shares compounds with RGS16-Gao HTS. bead-based flow cytometry RGS8-Galphao binding, fluorescence; actives lie on both sides. AID 1836. binding response (% of control), % at 10 µM. 1,700 tested, 3% active; in the data active means binding response below about 72% or above about 130%; inactive means in between;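 further: Galphao activated as GDP AlF4 complex before binding bead RGS8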
RGS7-Gao confirm: RGS7-Galphao interaction regulation, single point confirmation | shares compounds with RGS16-Gao HTS | bead-based flow cytometry RGS7-Galphao binding; actives lie on both sides | response (percent of control binding), % at 10 µM | 1,700 tested, 7.8% active; in the data active means response below about 75% or above about 130%; inactive means in between;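 further: fluorescent Galphao activated with GDP and aluminum fluoride binding bead-coupled RGS7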
RGS16-Gao single: RGS16-Galphao interaction regulation, single point confirmation; shares compounds with RGS16-Gao HTS; bead-based flow cytometry, RGS16-Galphao binding; actives lie on both sides; response (% of control binding), % at 10 µM; 1,700 tested, 4% active; AID 1838; in the data active means response below about 74% or above about 130%; inactive means in between;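 further: Galphao activated as the GDP aluminium fluoride complex binding bead-coupled RGS16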
RGS4-Gao single: confirmation of regulators of human RGS4-Galphao interaction. shares compounds with RGS16-Gao HTS. RGS4-Galphao binding, multiplexed bead flow cytometry; actives lie on both sides. binding response (% of control), % at 10 µM. 1,700 tested, 4% active. AID 1840; in the data active means binding response below about 74% or above about 130%; inactive means in between
RGS19-Gao conf: RGS19-Galphao interaction regulation, single point confirmation | shares compounds with RGS16-Gao HTS | bead-based flow cytometry RGS19-Galphao binding; actives lie on both sides | response (percent of control binding), % at 10 µM | 1,700 tested, 5% active; in the data active means response below about 50% or above about 160%; inactive means in between;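 further: 100% = no compound control and 0% = blank background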
Active calls of the source: *; i = inactive; ? = inconclusive; . = no result given; [ ] = dose if it differs, or a comment. Unless noted, how the calls were made is not given here.

SMILES	GSH fluor	Avidin bead fluor	RGS4-Gao reg	RGS16-Gao HTS	RGS8-Gao reg	RGS7-Gao	RGS-Gao	Biotin-avidin	RGS8-Gao confirm	RGS7-Gao confirm	RGS16-Gao single	RGS4-Gao single	RGS19-Gao conf
Cc1cc([N+](=O)[O-])nn1CC(=O)NCCCn1ccnc1	20	103*	147	133	122	269*[activator]	147*	-2	102	80	89	90	61
O=C(CC1SC(=NCC2CCCO2)NC1=O)Nc1cccc2ccccc12 (stereo not drawn)	9	-5	11*	-12*	6.6*	-5.8*	.	0	100	98	97	97	106
Cc1cccc2cc(COC(=O)c3ccccn3)c(=O)[nH]c12	8	8	69	-25*	74	71	69*	-1	98	99	100	97	107
CCN1CCN(C(=O)CCNC(=O)Cn2ccc3ccccc3c2=O)CC1	9	13	109	104	99	96	.	.	.	.	.	.	.
Cc1ccc(Cl)cc1N(CC(=O)NC1CCCCC1)S(C)(=O)=O	14	11	180*[activator]	i	247*[activator]	197*[activator]	.	-2	103	108	104	102	106
O=c1c2ccccc2nnn1CSc1nc2ccccc2[nH]1	12	9	101	92	98	100	.	.	.	.	.	.	.
O=C(Cc1ccccc1)Nn1c(O)c(/C=C2\C=Nc3ccccc32)sc1=S	12	5	99	262*[activator]	137	100	99*	0	100	103	101	103	98
COc1cccc(NC(=O)Cn2c(CCC(=O)O)ccc2-c2ccc(C)cc2)c1	9	10	101	98	100	97	.	.	.	.	.	.	.
Cc1c(NC(=S)SCc2ccccc2)c(=O)n(-c2ccccc2)n1C	9	19	99	104	103	102	.	.	.	.	.	.	.
CC(C)CCNC(=O)NC(=O)COC(=O)C1=COCCO1	17	2	21*	9.2*	13*	17*	.	-1	101	100	101	104	98
C/C(=N/NC(=O)CNc1ccc(C)cc1)c1ccc(Cl)cc1	18	.	.	.	.	.	.	3	102	106	100	100	107
CCOc1ccc(-n2c(-c3ccccc3)c[n+]3c2CCC3)cc1	20	10	96	100	100	?	.	.	.	.	.	.	.
O=C(NC1=NCCS1)c1sc2ccccc2c1Cl	17	.	.	114	.	.	.	1	103	100	104	101	85
O=C(NCc1ccc2c(c1)OCO2)c1cccc([N+](=O)[O-])c1	19	.	.	.	.	.	.	2	101	100	103	101	96
O=C(NC1CCCCCCC1)C1CCN(S(=O)(=O)N2CCCC2)CC1	25	6	58	55	59*	52	58*	-1	97	93	96	97	83
C/C(=N/NC(=O)CN1CCN(Cc2ccccc2Cl)CC1)c1ccco1	.	7	100	100	100	?	.	.	.	.	.	.	.
COCC(=O)N(Cc1nc2sc(C)c(C)c2c(=O)[nH]1)C1CCCCC1	.	7	106	104	103	?	.	.	.	.	.	.	.
Cc1nccn1S(=O)(=O)c1ccc(Br)cc1Br	10	92*	145	127	114	168*[activator]	145*	.	.	.	.	.	.
